The list is not random: actives were taken first. Their share in the collection is about 2.1%.
TDP-43 yeast inh: TDP-43 toxicity inhibition in yeast; TDP-43 expressing yeast growth rescue, BacTiter-Glo, 24 h; Potency, µM (top dose mostly 46.1 µM), inactives show at the top dose growth rescue (activation), actives largely listed as activators; 410,000 tested, 1.8% active; AID 652104; also: % of control where 0% means no effect; nearly all actives have a fitted effect of over 50% in size
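Yeast expressing TDP-43 (pregrown in raffinose, seeded at OD600=0.02 in galactose medium) exposed to compounds 24 hr at 30 deg C. Growth read by BacTiter-Glo luminescence; rescue of toxicity appears as increased signal.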
FUS yeast rescue: FUS proteinopathy suppression in yeast; S. cerevisiae FUS-expressing, growth rescue, OD600, 24 h; Potency, µM (doses to about 76.6 µM), actives largely listed as activators; 390,000 tested, 0.24% active;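 also: plate controls were DMSO vehicle for no effect and reference control for full effect; nearly all actives have a fitted effect of over 55% in size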
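Quantitative HTS measuring growth restoration of FUS-toxic yeast. Galactose-induced cells (OD 0.005) were exposed 24hr at 30C to compounds at several concentrations, then absorbance at 600 nm was recorded.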
Abeta rescue: restores growth of yeast expressing A-beta42 peptide. yeast expressing A-beta42, growth rescue, OD600, 48 h; response scale: 0% DMSO, 100% iron-clioquinol control. 410,000 tested, 0.063% active. Potency, µM (titrated, usually from 46.1 µM), usual class: activators; also: nearly all actives have a fitted effect of over 55% in size
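Yeast growth medium received pinned compounds, then yeast cells expressing toxic A-beta were added; plates incubated at 30 C for 48 hr. Growth read as absorbance at 600 nm, normalized to DMSO and equimolar FeCl3 plus clioquinol controls.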
aSyn yeast inh: rescues yeast growth from alpha-synuclein toxicity; Yeast expressing alpha-synuclein, growth rescue, BacTiter-Glo, 24 h; Potency, µM (doses to about 46.1 µM), for the others: at the top dose growth rescue (activation), most hits filed as activators; 370,000 tested, 0.14% active; AID 652106; also: % of control where 0% means no effect; nearly all actives have a fitted effect of over 65% in size
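Screening used galactose-induced yeast with toxic alpha-synuclein levels, exposed to compound for 24 hr at 30 deg C. Cell growth, read with BacTiter-Glo luminescence, gave the measured signal.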
Numbers without * were called inactive; i = inactive; ? = inconclusive; · = no result given; [ ] = another dose, or the depositor's remark. Calls follow the shape of the dose curve; as a rule, active = well fitted curve in the direction sought with a large enough effect; inconclusive = small, poorly fitted or top-dose-only effect, or another doubt; inactive = no such curve, though single readings can be large; an effect the other way counts as inactive or inconclusive. Potency is read from the fitted curve at half-maximal effect.

SMILES	TDP-43 yeast inh	FUS yeast rescue	Abeta rescue	aSyn yeast inh
O=c1ccc(-c2ccccc2)nn1Cc1ccc(Cl)cc1	20µM*	i	i	?
CCC(=O)Nc1nc(-c2ccccc2)ns1	8.9µM*	i	i	·
COc1ccc(C(=O)N/C(=C\c2ccc([N+](=O)[O-])cc2)C(=O)NC(CCSC)C(=O)O)cc1 (stereo unspecified)	2%	i	i	6%
CS(=O)(=O)c1ccc(NCCN2CCOCC2)c([N+](=O)[O-])c1	-17%	i	i	-1%
COC(=O)C(N)CCCCN (stereo unspecified)	8%	i	i	-9%
C[C@H]1[C@@H](NC(=O)C2CCCCC2)CC[C@@]23CCCN2C(=O)CCC[C@@H]13	·	i	·	·
COc1ccccc1/C=N/NC(=O)c1cccc(OC(F)(F)C(F)F)c1	-1%	·	i	-15%
O=[N+]([O-])c1ccc(N/N=C2\CC3CC=CC23)c([N+](=O)[O-])c1 (stereo unspecified)	35µM*	i	i	3%
COc1cccc(-n2ccnc2SCC(=O)Nc2cccc(C)c2C)c1	16µM*	i	i	2%
O=C(Nc1cccc(OC(=O)c2ccc(Br)o2)c1)c1ccccc1	22µM*	i	i	-7%
O=[N+]([O-])c1cccc(C2=Nn3c(nnc3-c3ccccc3)SC2)c1	·	i	·	·
O=C(NCCc1csc(-c2ccc(C(F)(F)F)cc2)n1)C(=O)Nc1cc(F)ccc1F	4%	i	i	·
Cc1ccc(C(C)C)c(OCCSc2nc3ccccc3n2CC(O)CO)c1 (stereo unspecified)	35µM*	i	i	·
COc1ccc(-c2oc3ccc(N4CCOCC4)cc3c2/C=C/c2ccc(OC)c(OC)c2)cc1	11%	13µM*	i	2%
O=C(Nc1ccc(Nc2ccccc2)cc1)c1c(Cl)cccc1Cl	11µM*	i	i	-23%
C(=N\Nc1nc(Nc2ccccc2)nc(N2CCOCC2)n1)/c1c[nH]c2ccccc12	0%	28µM*	i	5%
CC1(C)N=C(SCC(=O)Nc2ccc(Cl)cc2)C(c2ccccc2)=N1	32µM*	i	i	0%
Oc1cccc(/C=C/c2ccc3cccc(O)c3n2)c1	13µM*	i	?	?
CC(=O)Nc1cc(OC(C)=O)c2nonc2c1OC(C)=O	-5%	i	i	8%
O=CNc1cc(-c2cccc(F)c2)cn2c(-c3ccc(F)cc3)cnc12	18µM*	i	i	-7%
OCCNc1ncnc2c1c(-c1ccccc1)c(-c1ccccc1)n2Cc1ccco1	-14%	i	i	13µM*
O=C(c1ccc([N+](=O)[O-])cc1)N(Cc1ccccc1)Cc1ccccc1	-2%	i	i	-18%
COc1cc(C(=O)Oc2c(Sc3ccc(C)cc3)c(C)nn2-c2ccccc2)cc(OC)c1OC	22µM*	i	i	·
COCCNC(=O)CC(=O)N/N=C/c1cccc(C(=O)OC)c1	6%	i	i	2%
Cc1ccc(CSc2cn(CC(=O)N3CCCC3)c3ccccc23)cc1	22µM*	?	i	·
SMILES	TDP-43 yeast inh	FUS yeast rescue	Abeta rescue	aSyn yeast inh
COc1ccc(C2=CC(=O)CC(c3ccc(F)cc3)C2)cn1 (stereo unspecified)	18µM*	i	i	6%
Cc1c(Cl)ccc2sc(N3CCN(C(=O)C(C)C)CC3)nc12	22µM*	i	i	·
CC(C)=C1C2CCC1C(C(=O)NCCc1ccccc1)C2C(=O)O (stereo unspecified)	4%	i	i	1%
COCCCNC(=S)NNC(=S)Nc1cccc(Cl)c1	?	i	?	-16%
CC1(C(=O)Nc2ccc(F)cc2F)CCN1C(=O)Cc1ccccc1Cl (stereo unspecified)	0%	i	i	8%
Cc1ccc(C2=CC(=O)C[C@H](c3ccc(Cl)cc3)C2)cc1	16µM*	i	i	4%
OC[C@@H]1CN(Cc2ccc(F)cc2)C[C@H](n2cnc3c(N4CCN(c5ccccc5)CC4)ncnc32)O1	26%	?	i	?
CCOc1ccc(-n2cc(-c3ccccc3)c3c(NCc4ccc(F)cc4)ncnc32)cc1	?	i	i	·
CC(Sc1ccc2ccccc2n1)C(=O)O (stereo unspecified)	11µM*	i	i	-17%
COc1ccc(C(=O)OCC(=O)NCC2CCCO2)cc1 (stereo unspecified)	-12%	i	i	-8%
O=C(O)/C=C/C(=O)Nc1cccc2c1-c1ccccc1C2=O	20µM*	·	i	-14%
COC(=O)[C@]12C[C@H](CC(=O)NCCCN3CCCC3=O)C(=O)N(CCc3ccc(OC)c(OC)c3)C1=C[C@H](C(C)C)O[C@@H]2C1CC1	·	i	·	·
O=C(O)c1ccc(N/N=C/c2cccc(C(F)(F)F)c2)cc1	13µM*	i	i	-45%
CC[C@@]1(c2ccccc2)C(=O)N(C(=O)OC)N1C(=O)OC	3%	i	i	0%
CC1Cc2nc(SCC(=O)N3CCOCC3)n(-c3ccccc3)c(=O)c2S1 (stereo unspecified)	0%	i	i	2%
CCOC(=O)C1C(=O)C=C(c2cccc(NS(C)(=O)=O)c2)CC1c1ccco1 (stereo unspecified)	4%	i	i	-4%
CCCCC(=O)N(C)c1c(CC)nc2c(OCC(=O)c3ccc(Cl)cc3Cl)cccn12	6%	32µM*	i	-11%
CCCS(=O)(=O)NCCc1sc2nc(-c3ccc(F)cc3)nn2c1C	24%	i	i	·
COc1ccc(Br)c(C(=O)OCC(=O)NC(=O)NC2CCCC2)c1	18µM*	i	i	?
O=C(N/N=C/c1cc(Br)ccc1O)c1ccccc1Cl	14µM*	i	i	10µM*
COCCNc1cc(N)c([N+](=O)[O-])cc1[N+](=O)[O-]	11µM*	i	i	5%
COc1ccc(NC(=O)c2ccc(-c3ccccc3C(F)(F)F)o2)cc1	13µM*	i	i	-13%
CCCCCCCC/C=C\CCCCCCCC(=O)NCc1ccc(O)c(OC)c1	·	·	·	2%
Cc1ccc(CSc2nnc(-c3cccnc3)o2)cc1	13µM*	i	i	3%
Cc1c(Cl)cccc1NC(=S)NCCc1ccc(C(F)(F)F)cc1	14µM*	i	?	-1%
SMILES	TDP-43 yeast inh	FUS yeast rescue	Abeta rescue	aSyn yeast inh
COc1ccc(CN2CSC(=S)N(Cc3ccc(OC)cc3)C2)cc1	32µM*	i	i	-5%
NC(=O)c1ccc(Br)c(S(=O)(=O)N2CCCCC2)c1	-5%	i	i	1%
O=C(Nc1nc(-c2ccccn2)cs1)C1COc2ccccc2O1 (stereo unspecified)	?	i	i	?
O=C1C(N2CCOCC2)=C(n2nnc3ccccc32)C(=O)c2ccccc21	22µM*	i	i	-36%
COc1cc(CCN(C(C)=O)C2C(=O)Nc3ccccc3N=C2c2ccc3c(c2)OCO3)cc(OC)c1 (stereo unspecified)	14%	?	i	1%
Nc1nc(Nc2ccccc2F)sc1C(=O)c1ccccc1	22µM*	i	?	-17%
CC1CCN(C(=O)c2cc3c(=O)n(C)c4ccccc4c3s2)CC1	0%	i	i	·
